From publication PMC7862700, “An all-to-all approach to the identification of sequence-specific readers for epigenetic DNA modifications on cytosine”

Legend:
Experiment in all cases: DAPPL (digital affinity profiling via proximity ligation, sequencing); 10 mM Tris-HCl pH 7.5, 50 mM NaCl, 1 mM DTT, 4% glycerol, room temperature, 30 min; GST-TFs on glutathione beads, 16-mer random dsDNA library, 0.1% formaldehyde crosslink after washing; high values mean tight binding
FLI1 = target: T1, FLI1 (Homo sapiens, UniProt Q01543 1-452); conditions: protein: recombinant; tags: N-terminal GST; dsDNA, one strand shown
T1 sequence: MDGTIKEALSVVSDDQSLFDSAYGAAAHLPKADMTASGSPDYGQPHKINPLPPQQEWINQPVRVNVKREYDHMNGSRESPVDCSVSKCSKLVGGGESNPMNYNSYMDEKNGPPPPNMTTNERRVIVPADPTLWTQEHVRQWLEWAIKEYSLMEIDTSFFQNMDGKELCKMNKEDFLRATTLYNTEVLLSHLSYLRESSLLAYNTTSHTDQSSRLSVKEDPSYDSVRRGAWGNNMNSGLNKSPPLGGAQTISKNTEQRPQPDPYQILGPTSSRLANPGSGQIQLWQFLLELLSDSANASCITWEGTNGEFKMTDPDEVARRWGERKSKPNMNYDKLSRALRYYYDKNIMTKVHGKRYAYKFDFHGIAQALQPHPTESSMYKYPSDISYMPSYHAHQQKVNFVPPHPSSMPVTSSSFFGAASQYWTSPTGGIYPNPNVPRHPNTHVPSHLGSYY
Summary of the method: (§1)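 GST fusions of human transcription factors were expressed in yeast and captured with glutathione beads. Once given DNA barcodes and pooled alongside a tag-only sample, they were incubated for 30 min at room temperature with 200 nmole of a random double-stranded 16-mer DNA library in Tris/NaCl/DTT/glycerol buffer, then washed, crosslinked (0.1% formaldehyde), proximity-ligated, PCR-amplified and sequenced on an Illumina NextSeq500. The binding signal of each hexamer is its read frequency for a factor divided by its frequency for the tag-only sample.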

ELK1 = target: T2, ELK1 (Homo sapiens, UniProt P19419 1-428); conditions: protein: recombinant; tags: N-terminal GST; dsDNA, one strand shown
T2 sequence: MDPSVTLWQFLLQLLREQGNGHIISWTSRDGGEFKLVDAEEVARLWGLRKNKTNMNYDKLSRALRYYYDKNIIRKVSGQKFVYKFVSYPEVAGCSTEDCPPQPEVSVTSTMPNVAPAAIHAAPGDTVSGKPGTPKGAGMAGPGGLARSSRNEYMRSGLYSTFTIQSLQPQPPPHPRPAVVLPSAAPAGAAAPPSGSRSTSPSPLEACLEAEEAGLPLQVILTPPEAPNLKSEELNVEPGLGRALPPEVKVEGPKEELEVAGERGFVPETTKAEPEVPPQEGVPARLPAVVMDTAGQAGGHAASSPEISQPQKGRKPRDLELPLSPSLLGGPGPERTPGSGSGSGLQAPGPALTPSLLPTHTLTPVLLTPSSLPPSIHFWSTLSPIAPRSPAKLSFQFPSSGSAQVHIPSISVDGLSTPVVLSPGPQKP
Summary of the method: as §1

GABPA = target: T3, GABPA (Homo sapiens, UniProt Q06546 1-454); conditions: protein: recombinant; tags: N-terminal GST; dsDNA, one strand shown
T3 sequence: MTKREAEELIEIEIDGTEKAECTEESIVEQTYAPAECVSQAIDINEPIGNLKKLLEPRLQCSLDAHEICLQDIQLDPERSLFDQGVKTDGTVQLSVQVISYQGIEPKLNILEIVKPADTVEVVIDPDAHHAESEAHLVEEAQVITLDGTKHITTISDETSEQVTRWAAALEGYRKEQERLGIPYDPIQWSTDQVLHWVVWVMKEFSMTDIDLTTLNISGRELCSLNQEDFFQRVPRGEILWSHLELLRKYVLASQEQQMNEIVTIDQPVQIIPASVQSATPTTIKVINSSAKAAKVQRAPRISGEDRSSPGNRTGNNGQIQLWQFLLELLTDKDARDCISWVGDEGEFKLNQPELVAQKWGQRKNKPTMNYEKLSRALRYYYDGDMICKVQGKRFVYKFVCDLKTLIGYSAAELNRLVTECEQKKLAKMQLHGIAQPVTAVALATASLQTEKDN
Summary of the method: as §1

ERG = target: T4, ERG (Homo sapiens, UniProt P11308 1-479); conditions: protein: recombinant; tags: N-terminal GST; dsDNA, one strand shown
T4 sequence: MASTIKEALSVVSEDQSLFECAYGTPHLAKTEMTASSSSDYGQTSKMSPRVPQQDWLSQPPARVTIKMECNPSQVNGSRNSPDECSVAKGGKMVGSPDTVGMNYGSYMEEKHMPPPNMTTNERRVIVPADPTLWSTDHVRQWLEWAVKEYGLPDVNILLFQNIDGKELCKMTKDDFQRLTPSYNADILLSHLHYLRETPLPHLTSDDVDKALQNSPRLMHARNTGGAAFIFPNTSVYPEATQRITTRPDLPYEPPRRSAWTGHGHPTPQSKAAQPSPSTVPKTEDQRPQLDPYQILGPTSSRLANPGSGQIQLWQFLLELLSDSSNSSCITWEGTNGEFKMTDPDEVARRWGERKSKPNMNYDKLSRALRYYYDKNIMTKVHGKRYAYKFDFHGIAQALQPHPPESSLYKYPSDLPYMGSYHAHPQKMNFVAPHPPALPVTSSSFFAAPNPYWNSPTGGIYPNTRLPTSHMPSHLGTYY
Summary of the method: as §1

ELF1 = ELF1 (Homo sapiens, UniProt P32519 1-619); conditions: protein: recombinant; tags: N-terminal GST; dsDNA, one strand shown
Summary of the method: as §1

EHF = target: T5, EHF (Homo sapiens, UniProt Q9NZC4 1-300); conditions: protein: recombinant; tags: N-terminal GST; dsDNA, one strand shown
T5 sequence: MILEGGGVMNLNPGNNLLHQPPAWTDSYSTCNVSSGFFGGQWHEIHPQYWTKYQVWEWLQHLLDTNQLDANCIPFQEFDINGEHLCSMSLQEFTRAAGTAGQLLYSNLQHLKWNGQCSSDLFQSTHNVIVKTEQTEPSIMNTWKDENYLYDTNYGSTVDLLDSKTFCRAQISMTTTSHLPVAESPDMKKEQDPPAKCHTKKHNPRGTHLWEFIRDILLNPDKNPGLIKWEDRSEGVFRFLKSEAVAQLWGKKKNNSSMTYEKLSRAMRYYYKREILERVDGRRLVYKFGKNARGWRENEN
Summary of the method: as §1

SPI1 = SPI1 (Homo sapiens, UniProt P17947 1-270); conditions: protein: recombinant; tags: N-terminal GST; dsDNA, one strand shown
Summary of the method: as §1

SPIB = SPIB (Homo sapiens, UniProt Q01892 1-262); conditions: protein: recombinant; tags: N-terminal GST; dsDNA, one strand shown
Summary of the method: as §1

ELK3 = target: T6, ELK3 (Homo sapiens, UniProt P41970 1-407); conditions: protein: recombinant; tags: N-terminal GST; dsDNA, one strand shown
T6 sequence: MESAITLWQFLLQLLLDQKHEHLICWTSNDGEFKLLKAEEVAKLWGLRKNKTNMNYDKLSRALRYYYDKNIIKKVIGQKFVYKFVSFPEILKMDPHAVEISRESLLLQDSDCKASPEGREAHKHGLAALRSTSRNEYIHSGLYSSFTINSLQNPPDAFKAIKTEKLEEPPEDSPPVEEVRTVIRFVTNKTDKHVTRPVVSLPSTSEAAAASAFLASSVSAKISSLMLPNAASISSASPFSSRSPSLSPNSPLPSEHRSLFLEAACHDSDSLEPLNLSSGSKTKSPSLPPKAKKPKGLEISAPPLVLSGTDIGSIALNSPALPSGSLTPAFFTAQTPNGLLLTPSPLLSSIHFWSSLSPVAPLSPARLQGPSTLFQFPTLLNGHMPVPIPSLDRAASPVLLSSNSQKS
Summary of the method: as §1

FEV = target: T7, FEV (Homo sapiens, UniProt Q99581 1-238); conditions: protein: recombinant; tags: N-terminal GST; dsDNA, one strand shown
T7 sequence: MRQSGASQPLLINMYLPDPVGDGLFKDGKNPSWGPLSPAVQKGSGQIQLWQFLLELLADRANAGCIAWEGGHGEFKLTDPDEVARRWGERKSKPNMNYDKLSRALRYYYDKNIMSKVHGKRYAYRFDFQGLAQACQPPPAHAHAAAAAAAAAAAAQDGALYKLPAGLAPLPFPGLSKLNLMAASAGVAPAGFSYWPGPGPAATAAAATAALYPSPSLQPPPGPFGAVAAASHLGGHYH
Summary of the method: as §1

ETV5 = ETV5 (Homo sapiens, UniProt P41161 1-510); conditions: protein: recombinant; tags: N-terminal GST; dsDNA, one strand shown
Summary of the method: as §1

HSF1 = HSF1 (Homo sapiens, UniProt Q00613 1-529); conditions: protein: recombinant; tags: N-terminal GST; chain copies: 3; dsDNA, one strand shown
Summary of the method: as §1

SPIC = target: T8, SPIC (Homo sapiens, UniProt Q8N5J4 1-248); conditions: protein: recombinant; tags: N-terminal GST; dsDNA, one strand shown
T8 sequence: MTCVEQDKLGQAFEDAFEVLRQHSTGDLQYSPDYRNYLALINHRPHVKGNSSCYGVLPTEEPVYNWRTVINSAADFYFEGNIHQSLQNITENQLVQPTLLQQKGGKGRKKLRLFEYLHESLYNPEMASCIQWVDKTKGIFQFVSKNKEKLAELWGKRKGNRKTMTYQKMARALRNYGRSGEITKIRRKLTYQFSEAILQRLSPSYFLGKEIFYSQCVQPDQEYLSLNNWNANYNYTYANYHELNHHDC
Summary of the method: as §1

ELF4 = ELF4 (Homo sapiens, UniProt Q99607 1-663); conditions: protein: recombinant; tags: N-terminal GST; dsDNA, one strand shown
Summary of the method: as §1

ELK4 = target: T9, ELK4 (Homo sapiens, UniProt P28324-2 1-405); conditions: protein: recombinant; tags: N-terminal GST; dsDNA, one strand shown
T9 sequence: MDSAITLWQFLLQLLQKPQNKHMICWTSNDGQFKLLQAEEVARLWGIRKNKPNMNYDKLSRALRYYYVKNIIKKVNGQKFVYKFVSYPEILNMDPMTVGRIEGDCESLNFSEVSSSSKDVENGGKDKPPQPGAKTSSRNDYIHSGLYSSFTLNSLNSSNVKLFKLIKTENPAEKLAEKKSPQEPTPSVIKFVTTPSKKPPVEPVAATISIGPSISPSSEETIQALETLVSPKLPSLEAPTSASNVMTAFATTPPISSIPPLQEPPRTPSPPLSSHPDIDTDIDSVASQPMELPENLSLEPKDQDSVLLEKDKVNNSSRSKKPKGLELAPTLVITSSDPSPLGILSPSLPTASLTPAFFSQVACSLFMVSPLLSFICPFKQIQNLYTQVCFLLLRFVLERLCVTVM
Summary of the method: as §1

ETV2 = target: T10, ETV2 (Homo sapiens, UniProt O00321 1-342); conditions: protein: recombinant; tags: N-terminal GST; dsDNA, one strand shown
T10 sequence: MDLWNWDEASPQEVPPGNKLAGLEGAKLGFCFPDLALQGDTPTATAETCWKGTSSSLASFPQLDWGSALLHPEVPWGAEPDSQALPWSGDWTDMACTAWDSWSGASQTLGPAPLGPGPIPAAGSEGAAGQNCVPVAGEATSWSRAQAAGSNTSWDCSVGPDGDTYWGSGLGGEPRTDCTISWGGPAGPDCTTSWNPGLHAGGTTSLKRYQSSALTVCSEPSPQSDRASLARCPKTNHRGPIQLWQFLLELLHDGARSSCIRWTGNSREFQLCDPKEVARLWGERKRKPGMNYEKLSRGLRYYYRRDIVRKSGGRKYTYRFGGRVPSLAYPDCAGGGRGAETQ
Summary of the method: as §1

ELF3 = target: T11, ELF3 (Homo sapiens, UniProt P78545 1-371); conditions: protein: recombinant; tags: N-terminal GST; dsDNA, one strand shown
T11 sequence: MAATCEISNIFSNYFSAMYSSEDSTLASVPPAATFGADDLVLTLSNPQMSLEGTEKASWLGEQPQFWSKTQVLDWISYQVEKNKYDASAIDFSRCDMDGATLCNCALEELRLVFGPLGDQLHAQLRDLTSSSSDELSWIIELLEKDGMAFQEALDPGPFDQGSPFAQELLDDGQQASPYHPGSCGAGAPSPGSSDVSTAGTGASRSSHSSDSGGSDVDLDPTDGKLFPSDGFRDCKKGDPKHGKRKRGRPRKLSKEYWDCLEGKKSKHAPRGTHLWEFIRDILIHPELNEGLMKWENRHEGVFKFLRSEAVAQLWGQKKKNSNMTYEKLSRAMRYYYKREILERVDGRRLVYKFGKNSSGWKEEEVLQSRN
Summary of the method: as §1

ETV1 = ETV1 (Homo sapiens, UniProt P50549 1-477); conditions: protein: recombinant; tags: N-terminal GST; dsDNA, one strand shown
Summary of the method: as §1

ELF1, sequence (P32519 whole entry): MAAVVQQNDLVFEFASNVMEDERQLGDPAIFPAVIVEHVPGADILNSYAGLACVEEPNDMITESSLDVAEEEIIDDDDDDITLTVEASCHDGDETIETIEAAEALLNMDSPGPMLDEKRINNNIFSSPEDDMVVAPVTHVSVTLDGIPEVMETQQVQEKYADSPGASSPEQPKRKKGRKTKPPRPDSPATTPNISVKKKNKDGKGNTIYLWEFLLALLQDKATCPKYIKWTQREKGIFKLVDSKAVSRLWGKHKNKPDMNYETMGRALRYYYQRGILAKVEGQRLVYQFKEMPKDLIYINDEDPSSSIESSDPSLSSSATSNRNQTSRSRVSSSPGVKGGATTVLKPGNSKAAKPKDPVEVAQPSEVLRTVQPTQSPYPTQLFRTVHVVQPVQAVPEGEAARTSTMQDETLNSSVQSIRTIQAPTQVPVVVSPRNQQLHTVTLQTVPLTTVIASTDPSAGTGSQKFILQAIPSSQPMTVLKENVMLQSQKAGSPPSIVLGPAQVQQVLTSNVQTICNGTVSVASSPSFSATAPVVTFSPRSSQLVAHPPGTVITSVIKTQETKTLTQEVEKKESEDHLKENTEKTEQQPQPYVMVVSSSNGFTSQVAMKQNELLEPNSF
ETV5, sequence (P41161 whole entry): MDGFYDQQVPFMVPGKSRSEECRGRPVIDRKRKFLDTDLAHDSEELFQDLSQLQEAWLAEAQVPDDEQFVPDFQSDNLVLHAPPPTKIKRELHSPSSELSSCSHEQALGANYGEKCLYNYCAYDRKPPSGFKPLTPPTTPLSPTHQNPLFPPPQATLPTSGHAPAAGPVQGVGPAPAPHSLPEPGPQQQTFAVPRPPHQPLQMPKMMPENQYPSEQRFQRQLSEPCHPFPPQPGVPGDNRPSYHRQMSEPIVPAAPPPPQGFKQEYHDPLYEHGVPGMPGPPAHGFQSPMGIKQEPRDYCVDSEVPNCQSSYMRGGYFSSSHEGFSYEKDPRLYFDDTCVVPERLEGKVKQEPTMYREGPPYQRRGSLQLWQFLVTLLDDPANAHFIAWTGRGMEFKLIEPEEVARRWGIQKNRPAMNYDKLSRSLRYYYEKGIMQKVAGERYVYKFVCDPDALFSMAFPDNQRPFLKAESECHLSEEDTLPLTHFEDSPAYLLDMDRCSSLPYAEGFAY
ELF4, sequence (Q99607 whole entry): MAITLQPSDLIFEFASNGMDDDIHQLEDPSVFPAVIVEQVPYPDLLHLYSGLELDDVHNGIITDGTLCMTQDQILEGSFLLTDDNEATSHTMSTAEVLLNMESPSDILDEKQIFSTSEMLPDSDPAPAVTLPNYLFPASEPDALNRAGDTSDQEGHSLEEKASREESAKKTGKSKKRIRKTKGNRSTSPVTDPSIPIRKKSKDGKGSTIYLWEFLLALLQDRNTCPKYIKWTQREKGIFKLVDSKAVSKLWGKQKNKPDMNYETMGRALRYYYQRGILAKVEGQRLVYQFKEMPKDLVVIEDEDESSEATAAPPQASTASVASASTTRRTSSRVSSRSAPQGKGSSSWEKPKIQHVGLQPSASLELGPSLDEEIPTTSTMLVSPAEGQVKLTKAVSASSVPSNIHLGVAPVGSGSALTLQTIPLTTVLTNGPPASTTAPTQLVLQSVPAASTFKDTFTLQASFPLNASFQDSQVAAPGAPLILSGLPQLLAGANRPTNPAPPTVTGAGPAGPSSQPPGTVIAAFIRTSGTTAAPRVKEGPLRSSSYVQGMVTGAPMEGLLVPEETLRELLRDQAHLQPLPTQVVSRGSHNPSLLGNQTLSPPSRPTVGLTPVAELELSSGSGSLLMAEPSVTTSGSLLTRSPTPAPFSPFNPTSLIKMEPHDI
HSF1, sequence (Q00613 whole entry): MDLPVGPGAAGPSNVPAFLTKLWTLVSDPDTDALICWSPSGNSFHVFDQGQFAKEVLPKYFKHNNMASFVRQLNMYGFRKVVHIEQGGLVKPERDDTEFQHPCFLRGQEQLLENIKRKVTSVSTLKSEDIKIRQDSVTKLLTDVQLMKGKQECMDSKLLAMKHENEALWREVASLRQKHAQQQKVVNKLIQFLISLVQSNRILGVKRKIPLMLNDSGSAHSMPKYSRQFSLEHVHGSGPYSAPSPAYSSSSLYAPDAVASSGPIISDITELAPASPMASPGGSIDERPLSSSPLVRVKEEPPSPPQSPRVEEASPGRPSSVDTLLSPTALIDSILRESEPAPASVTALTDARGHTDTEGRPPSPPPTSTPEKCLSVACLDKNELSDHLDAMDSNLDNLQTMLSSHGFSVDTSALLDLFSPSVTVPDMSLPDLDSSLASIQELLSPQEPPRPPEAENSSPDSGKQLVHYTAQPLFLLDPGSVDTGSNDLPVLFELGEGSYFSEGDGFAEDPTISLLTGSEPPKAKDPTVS
ETV1, sequence (P50549 whole entry): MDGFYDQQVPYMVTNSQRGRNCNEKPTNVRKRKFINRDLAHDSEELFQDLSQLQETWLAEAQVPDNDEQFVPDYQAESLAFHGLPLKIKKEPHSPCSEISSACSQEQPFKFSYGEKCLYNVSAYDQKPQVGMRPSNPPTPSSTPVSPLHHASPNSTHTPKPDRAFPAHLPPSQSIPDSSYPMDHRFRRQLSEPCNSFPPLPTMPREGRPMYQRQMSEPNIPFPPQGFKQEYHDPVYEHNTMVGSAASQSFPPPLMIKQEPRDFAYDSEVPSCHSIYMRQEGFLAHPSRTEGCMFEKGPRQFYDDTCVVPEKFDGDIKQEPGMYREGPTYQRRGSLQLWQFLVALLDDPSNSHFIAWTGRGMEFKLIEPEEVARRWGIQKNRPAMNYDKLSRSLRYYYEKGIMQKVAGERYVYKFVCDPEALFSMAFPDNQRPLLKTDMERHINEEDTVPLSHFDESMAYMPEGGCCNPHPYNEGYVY
SPIB, sequence (Q01892 whole entry): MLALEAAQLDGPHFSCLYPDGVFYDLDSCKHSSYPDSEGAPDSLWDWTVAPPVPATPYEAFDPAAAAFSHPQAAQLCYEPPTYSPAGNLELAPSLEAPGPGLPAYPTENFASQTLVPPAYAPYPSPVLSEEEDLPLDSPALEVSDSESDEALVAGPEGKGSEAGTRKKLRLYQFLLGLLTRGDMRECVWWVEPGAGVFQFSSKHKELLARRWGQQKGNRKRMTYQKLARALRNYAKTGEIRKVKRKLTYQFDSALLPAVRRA

TGAAAC
binding signal (FLI1): 1.31 fold enrichment (6-mer frequency, TF over GST control) | binding signal (ELK1): 1.29 fold enrichment (6-mer frequency, TF over GST control) | binding signal (GABPA): 1.25 fold enrichment (6-mer frequency, TF over GST control) | binding signal (ERG): 1.16 fold enrichment (6-mer frequency, TF over GST control) | binding signal (ELF1): 1.4 fold enrichment (6-mer frequency, TF over GST control) | binding signal (EHF): 1.28 fold enrichment (6-mer frequency, TF over GST control) | binding signal (SPI1): 1.28 fold enrichment (6-mer frequency, TF over GST control) | binding signal (SPIB): 1.18 fold enrichment (6-mer frequency, TF over GST control) | binding signal (ELK3): 1.33 fold enrichment (6-mer frequency, TF over GST control) | binding signal (FEV): 1.31 fold enrichment (6-mer frequency, TF over GST control) | binding signal (ETV5): 1.33 fold enrichment (6-mer frequency, TF over GST control) | binding signal (HSF1): 1.13 fold enrichment (6-mer frequency, TF over GST control) | binding signal (SPIC): 1.27 fold enrichment (6-mer frequency, TF over GST control) | binding signal (ELF4): 1.27 fold enrichment (6-mer frequency, TF over GST control) | binding signal (ELK4): 1.18 fold enrichment (6-mer frequency, TF over GST control) | binding signal (ETV2): 1.4 fold enrichment (6-mer frequency, TF over GST control) | binding signal (ELF3): 1.42 fold enrichment (6-mer frequency, TF over GST control) | binding signal (ETV1): 1.27 fold enrichment (6-mer frequency, TF over GST control)
